“And” between values parts separate entries of the source, which are not always exact repeats. Equal entries are not always repeated. Inconclusive results are not listed. The source made the active and inactive calls. Unless noted, calls follow the shape of the dose curve; as a rule, active = well fitted curve in the direction sought with a large enough effect; inconclusive = small, poorly fitted or top-dose-only effect, or another doubt; inactive = no such curve, though single readings can be large; an effect the other way counts as inactive or inconclusive.
How the values were obtained:
[1] = Cell Viability - BJ (AID 421; calls by dose curve;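 also: potency is read from the fitted curve at half-maximal effect; cells exposed to compound for 40 hours at 37 °C before readout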); settings: BJ fibroblast viability, qHTS
Procedure, shortened: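 Cytotoxicity in human BJ foreskin fibroblasts is scored as loss of cellular ATP after a 40-hour exposure, measured by luciferase luminescence. Controls are DMSO and 100 uM tamoxifen.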

[2] = Cell Viability - Jurkat (AID 426;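 active = dose-dependent loss of cell ATP signal giving a full or clear fitted curve, ranked by lower potency value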;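 also: potency is read from the fitted curve at half-maximal effect; cells exposed to compound for 40 hours at 37 °C before ATP read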); settings: qHTS
Procedure, shortened: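 Jurkat (Clone E6-1) cells, 5000/well in complete medium, exposed to compounds for 40 hr at 37C; intracellular ATP measured by CellTiter-Glo luminescence after 20 min at room temperature. AC50 from Hill fits.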

[3] = Cell Viability - Hek293 (AID 427;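 active = compounds whose dose-response curve shows a full or clear partial loss of cell viability, called from curve shape rather than a numeric limit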;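 also: potency is read from the fitted curve at half-maximal effect; cells exposed to compound for 40 hours at 37 °C before reading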); settings: qHTS
Procedure, shortened: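 qHTS, human embryonic kidney (adenovirus-transformed) cells; 40 hr cpd, 37 °C; CellTiter-Glo ATP luminescence. Norm: DMSO = 0, 100 uM tamoxifen = 100% inhibition. Hill-fit AC50.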

[4] = Cell Viability - SK-N-SH (AID 435; calls by dose curve; also: potency is read from the fitted curve at half-maximal effect); settings: SK-N-SH neuroblastoma cell viability qHTS
Procedure, shortened: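 qHTS cytotoxicity: CellTiter-Glo ATP luminescence after 40 h compound exposure of human neuroblastoma SK-N-SH cells at 37 °C. AC50 derived by Hill-equation fitting, with DMSO as basal and 100 uM tamoxifen as full inhibition.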

[5] = Cellular Toxicity (caspase-3) Jurkat (AID 655); settings: Jurkat caspase-3 activation, luminescence; caspase-3 activation: at 92.2 µM (top of the series), DMSO = 0%, tamoxifen = 100%;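 also: cells exposed to compound for 16 h at 37 °C before reading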
Procedure, shortened: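 Luminescent Caspase-Glo 3/7 read-out (20 min, room temperature) after 16 h compound treatment at 37 C of 5000 Jurkat cells per well. AC50 derived by Hill-equation fitting, scaled between DMSO basal and 100 uM tamoxifen stimulation.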

[6] = Cellular Toxicity (caspase-3) SHSY5Y (AID 657); settings: SH-SY5Y caspase-3 activation, DMSO zero, 10 µM staurosporine = 100%; series mostly up to 91.7 µM
Procedure, shortened: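 Luminescent Caspase-Glo 3/7 read-out, 1 hr room temperature, follows 16 hours of compound treatment of SH-SY5Y cells at 37 °C. Normalization: DMSO basal, 10 uM staurosporine as 100%; AC50 values from Hill-equation concentration-response fits.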

[7] = Cellular Toxicity (caspase-3) BJ (AID 658); settings: BJ fibroblasts, luminescence, normalized: DMSO 0%, staurosporine 100%; series mostly up to 91.7 µM
Procedure, shortened: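 BJ human foreskin fibroblasts, 1000 cells/well, treated 16 hours at 37 °C in complete medium; caspase 3/7 activity by Caspase-Glo luminescence after 1 hr at room temperature. Normalized to DMSO and 10 uM staurosporine; AC50 from Hill fits.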

[8] = Cellular Toxicity (caspase-3) N2a (AID 665); settings: N2a cells, luminescence, normalized: DMSO 0%, 10 µM staurosporine 100%; series mostly up to 92.2 µM;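 also: compound exposure lasted 16 h at 37 °C before readout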
Procedure, shortened: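 Mouse N2a neuroblastoma cells, 1500 per well, treated 16 h at 37 °C in complete medium; caspase-3/7 activity by Caspase-Glo luminescence after 1 h. Normalized to DMSO and 10 uM staurosporine; AC50 from Hill fits.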

[9] = Cellular Toxicity (caspase-3) Renal Proximal Tubule (AID 667); settings: renal proximal tubule cells; series mostly up to 91.7 µM;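 also: cells exposed to compound for 16 hours at 37 °C before detection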
Procedure, shortened: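 Caspase 3/7 activation measured by luminescent aminoluciferin release in primary rat proximal tubule cells after 16 hr compound exposure at 37 °C. AC50 from Hill-fitted concentration-response, scaled between DMSO and 10 uM staurosporine.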

[10] = MultiTox-Fluor Cytotoxicity Assay - LYMP1-001 - Dead Cells (AID 946); settings: LYMP1-001 lymphoblastoid cells, dead-cell protease fluorescence; series mostly up to 92.2 µM
Procedure, shortened: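 Seed 2500 LYMP1-001 cells/well, incubate 5 hr at 37 C; add compound, 16 hr at 37 C; add MultiTox-Fluor reagent, 60 min RT; read dead-cell fluorescence Ex/Em=485/520. Normalize to DMSO and 15 uM tetraoctylammonium bromide.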

[11] = Cell Viability - LYMP1-002 - Assay at 16 hr (AID 948); settings: LYMP1-002 lymphoblastoid cell viability; series mostly up to 92.2 µM;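 also: 0% = DMSO alone and full effect = 92 µM tetraoctylammonium bromide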
Procedure, shortened: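 ATP luminescence (CellTiter-Glo) was measured after 16 hr compound exposure at 37 C of 2500 lymphoblastoid LYMP1-002 cells per well. Concentration-response curves were fitted with the Hill equation to give AC50.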

[12] = MultiTox-Fluor Cytotoxicity Assay - LYMP1-003 - Dead Cells (AID 961); settings: LYMP1-003 lymphoblastoid cells, dead-cell protease fluorescence; series mostly up to 92.2 µM; also: nearly all actives have a fitted effect of over 70% in size
Procedure, shortened: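 LYMP1-003 lymphoblastoid, 2500 cells/well, 5 hr settle then 16 hr cpd at 37 C; MultiTox-Fluor reagent 60 min RT; Ex/Em 485/520 dead-cell signal; norm. DMSO = 0%, 15 uM tetraoctylammonium bromide = 100%; Hill AC50.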

[13] = Cell Viability - LYMP1-003 - Assay at 24 hr (AID 963); settings: LYMP1-003 lymphoblastoid cell viability; series mostly up to 92.2 µM;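 also: plate controls were DMSO only for no effect and tetraoctylammonium bromide positive control for full effect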
Procedure, shortened: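 Human lymphoblastoid LYMP1-003 cells, 2500/well, treated 24 h at 37 C in complete medium. Viability read as intracellular ATP by CellTiter-Glo luminescence after 30 min at room temperature; AC50 from Hill-equation fits of qHTS concentration-response.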

[14] = Cell Viability - LYMP2-013 (AID 970); settings: LYMP2-013 lymphoblastoid cells viability; series mostly up to 92.2 µM;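 also: 0% = DMSO only and full inhibition = tetraoctylammonium bromide control; nearly all actives have a fitted effect of over 55% in size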
Procedure, shortened: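 Human lymphoblastoid LYMP2-013 cells, 2500/well, treated 24 h at 37 C in complete medium; viability as intracellular ATP by CellTiter-Glo luminescence after 30 min. AC50 from Hill fits of qHTS concentration-response.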

[15] = Cell Viability - LYMP2-016 (AID 984); settings: LYMP2-016 lymphoblastoid cell viability, qHTS; series mostly up to 92.2 µM;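 also: cells exposed to compound for 24 hours at 37 °C; % is scaled to controls: 0 for no effect and ±100 for the full control effect; nearly all actives have a fitted effect of over 55% in size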
Procedure, shortened: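 Cytotoxicity was scored by luminescent ATP content (CellTiter-Glo) after 24 h compound exposure at 37 C of a human lymphoblastoid line at 2500 cells/well. Concentration-response data were fitted to the Hill equation for AC50.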

[16] = Cell Viability - LYMP1-002 - Assay at 24 hr (AID 993); settings: LYMP1-002 lymphoblastoid cells viability; series mostly up to 92.2 µM; also: % is scaled to controls: 0 for no effect and ±100 for the full control effect
Procedure, shortened: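 Human lymphoblastoid LYMP1-002 cells (2500/well) treated 24 h at 37 °C; viability as intracellular ATP by CellTiter-Glo luminescence. Tetraoctylammonium bromide as positive control; AC50 from Hill-equation fits of qHTS concentration-response.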

[17] = qHTS Assay for Identification of Small Molecule Inducers of Hypoxia Response (AID 2120; active = well fitted curve in the direction sought with a large enough effect in the signal ratio, with a control signal flat, not every such curve was filed as active; the % refers to the signal ratio; also: 0% is about no effect); settings: hypoxia response reporter cells, beta-lactamase ratio readout; series mostly up to 104 µM
Procedure, shortened: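 HRE-bla ME-180 cells in Opti-MEM with 0.5% dialyzed FBS, pre-plated 4-5 h, then compound titration for 17 h at 37 degrees Celsius. CCF4 loaded 2.5 h at room temperature; 460/530 nm ratio gave %Activity and AC50 for induction.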

[18] = target: Peroxisome proliferator-activated receptor alpha (Homo sapiens) (UniProt Q07869); test: qHTS assay for small molecule agonists of the peroxisome proliferator-activated receptor alpha (PPARalpha) signaling pathway (AID 651778); settings: PathHunter PPARalpha complementation, chemiluminescence, 6 h; stronger effect = higher value; also: % of control where 0% means no effect
Peroxisome proliferator-activated receptor alpha (Homo sapiens), sequence (Q07869 whole entry, looked up, the tested form may be a part): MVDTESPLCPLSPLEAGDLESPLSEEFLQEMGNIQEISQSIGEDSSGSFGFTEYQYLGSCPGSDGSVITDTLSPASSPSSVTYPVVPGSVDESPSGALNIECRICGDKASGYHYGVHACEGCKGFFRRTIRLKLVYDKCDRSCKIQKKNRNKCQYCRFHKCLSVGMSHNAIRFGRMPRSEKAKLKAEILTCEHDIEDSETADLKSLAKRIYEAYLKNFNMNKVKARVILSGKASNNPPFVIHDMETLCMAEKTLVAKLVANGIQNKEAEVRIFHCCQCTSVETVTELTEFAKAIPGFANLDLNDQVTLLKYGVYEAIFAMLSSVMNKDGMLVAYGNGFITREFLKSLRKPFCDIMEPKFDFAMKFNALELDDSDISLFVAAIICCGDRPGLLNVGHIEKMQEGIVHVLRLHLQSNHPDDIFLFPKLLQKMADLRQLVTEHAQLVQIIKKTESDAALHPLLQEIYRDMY
Procedure, shortened: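 Enzyme-fragment complementation assay in which ligand-bound PPARalpha translocates and forms an active enzyme that generates chemiluminescence. Cells were plated overnight, exposed to compound for 6 hr at 37 C, and then given detection reagent for 60 min at room temperature.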

[19] = qHTS assay for cell viability of HEK293 cells (AID 743288); settings: ATP luminescence (CellTiter-Glo), 18 h, stronger effect = lower value; also: % is scaled to controls: 0 for no effect and ±100 for the full control effect; nearly all actives have a fitted effect of over 50% in size
Procedure, shortened: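 Total intracellular ATP, measured with a luciferase-coupled reagent, indicates the number of viable HEK293 cells. Exposure to test chemicals lasts 18 h at 37 C in 1,536-well format at 2,000 cells/well.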

[20] = qHTS assay for cell viability of the p53RE-bla HCT-116 cell line (AID 743292); settings: p53RE-bla HCT-116 viability, ATP luminescence, 16 h; series mostly up to 95 µM; also: % is scaled to controls: 0 for no effect and ±100 for the full control effect; nearly all actives have a fitted effect of over 55% in size
Procedure, shortened: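 Readout: CellTiter-Glo luminescence after 30 min RT. Treatment: compounds in DMSO, 16 h, 37 C. Cells: CellSensor p53RE-bla HCT-116, 4,000/well, preincubated 5 h.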

CNC(=O)O/N=C/C(C)(C)S(C)=O (stereo not drawn)
inactive: Potency [1] > 92 µM | Potency [2] > 92 µM | Potency [3] > 92 µM | Potency [4] > 92 µM | caspase-3 activation [5] 0.627% | outcome [6] | outcome [7] | outcome [8] | outcome [9] | outcome [10] | outcome [11] | Potency [12] | outcome [13] | Potency [14] | Potency [15] | Potency [16] | Potency [17] | max response [18] -3.1% and 0.659% | max response [19] 0.711% and -4.36% | Potency [20]

OCC(Cl)CCl (stereo not drawn)
inactive: Potency [1] > 92 µM | Potency [2] > 92 µM | Potency [3] > 92 µM | Potency [4] > 92 µM | caspase-3 activation [5] 2.02% | outcome [6] | outcome [7] | outcome [8] | outcome [9] | outcome [10] | outcome [11] | Potency [12] | outcome [13] | Potency [14] | Potency [15] | Potency [16] | Potency [17] | max response [18] 0.308% | max response [19] -6.78% | Potency [20]

Nc1cc(Cl)cc(C(=O)O)c1Cl
inactive: Potency [1] > 92 µM | Potency [2] > 92 µM | Potency [3] > 92 µM | Potency [4] > 92 µM | caspase-3 activation [5] -0.545% | outcome [6] | outcome [7] | outcome [8] | outcome [9] | outcome [10] | outcome [11] | Potency [12] | outcome [13] | Potency [14] | Potency [15] | Potency [16] | Potency [17] | max response [18] 9.46% and -1.59% | max response [19] 10.5% and -2.29% | Potency [20]

ClCCOCCCl
inactive: Potency [1] > 92 µM | Potency [2] > 92 µM | Potency [3] > 92 µM | Potency [4] > 92 µM | caspase-3 activation [5] -0.264% | outcome [6] | outcome [7] | outcome [8] | outcome [9] | outcome [10] | outcome [11] | Potency [12] | outcome [13] | Potency [14] | Potency [15] | Potency [16] | Potency [17] | max response [18] -1.95% | max response [19] -0.0116% | Potency [20]

BrCC(Br)C1CCC(Br)C(Br)C1 (stereo not drawn)
inactive: Potency [1] > 92 µM | Potency [2] > 92 µM | Potency [3] > 92 µM | Potency [4] > 92 µM | caspase-3 activation [5] 3.33% | outcome [6] | outcome [7] | outcome [8] | outcome [9] | outcome [10] | outcome [11] | Potency [12] | outcome [13] | Potency [14] | Potency [15] | Potency [16] | Potency [17] | max response [18] 4.79% | max response [19] 1.74% | Potency [20]

FC(Cl)(Cl)Cl
inactive: Potency [1] > 92 µM | Potency [2] > 92 µM | Potency [3] > 92 µM | Potency [4] > 92 µM | caspase-3 activation [5] -0.152% | outcome [6] | outcome [7] | outcome [8] | outcome [9] | outcome [10] | outcome [11] | Potency [12] | outcome [13] | Potency [14] | Potency [15] | Potency [16] | Potency [17] | max response [18] -4.74% | max response [19] -1.1% | Potency [20]

C[N+](=O)[O-]
inactive: Potency [1] > 92 µM | Potency [2] > 92 µM | Potency [3] > 92 µM | Potency [4] > 92 µM | caspase-3 activation [5] 0.536% | outcome [6] | outcome [7] | outcome [8] | outcome [9] | outcome [10] | outcome [11] | Potency [12] | outcome [13] | Potency [14] | Potency [15] | Potency [16] | Potency [17] | max response [18] -2.13% | max response [19] 4.12% | Potency [20]

CC(C)OS(C)(=O)=O
inactive: Potency [1] > 92 µM | Potency [2] > 92 µM | Potency [3] > 92 µM | caspase-3 activation [5] 1.6% | outcome [6] | outcome [7] | outcome [8] | outcome [9] | outcome [10] | outcome [11] | Potency [12] | outcome [13] | Potency [14] | Potency [15] | Potency [16] | Potency [17] | max response [18] -9.26% | max response [19] -1.94% | Potency [20]

O=c1ccc(=O)[nH][nH]1
inactive: Potency [1] > 92 µM | Potency [2] > 92 µM | Potency [3] > 92 µM | Potency [4] > 92 µM | caspase-3 activation [5] 1.49% | outcome [6] | outcome [7] | outcome [8] | outcome [9] | outcome [10] | outcome [11] | Potency [12] | outcome [13] | Potency [14] | Potency [15] | Potency [16] | Potency [17] | max response [18] -0.0075% and -1.1% | max response [19] 3.74% and 5.95% | Potency [20]

Cc1ccc2c(C)cccc2c1
inactive: Potency [1] > 92 µM | Potency [2] > 92 µM | Potency [3] > 92 µM | Potency [4] > 92 µM | caspase-3 activation [5] -1.07% | outcome [6] | outcome [7] | outcome [8] | outcome [9] | outcome [10] | outcome [11] | Potency [12] | outcome [13] | Potency [14] | Potency [15] | Potency [16] | Potency [17] | max response [18] 3.14% | max response [19] 11.2% | Potency [20]

CC(Cl)CCl (stereo not drawn)
inactive: Potency [1] > 92 µM | Potency [2] > 92 µM | Potency [4] > 92 µM | caspase-3 activation [5] 0.191% | outcome [6] | outcome [7] | outcome [8] | outcome [9] | outcome [10] | outcome [11] | Potency [12] | outcome [13] | Potency [14] | Potency [15] | Potency [16] | Potency [17] | max response [18] -4.11% | max response [19] -4.06% | Potency [20]

From PubChem BioAssay (NCATS)
